Records with an inconclusive call do not appear. Entries that show only a call come without a potency. A number with no mark means an inactive call. Activity calls are given as the source filed them. Calls follow the shape of the full dose curve.
target: Acetylcholinesterase (Homo sapiens) (UniProt P22303); assay: Acetylcholinesterase (AChE) small molecule antagonists: colormetric cell-based qHTS assay (AID 1347395); details: SH-SY5Y cells AChE activity, colorimetric (Ellman); series mostly up to 115 µM; also: nearly all actives have a fitted effect of over 30% in size
Description: National Center for Advancing Translational Sciences [NCATS]
Division of Preclinical Innovation [DPI]
U.S. Environmental Protection Agency [EPA]
National Institutes of Environmental Health Sciences [NIEHS]
National Toxicology Program [NTP]
U.S. Food and Drug Administration [FDA]
Acetylcholinesterase (AChE) is the primary cholinesterase in the body that hydrolyzes a key neurotransmitter, acetylcholine. Inhibition of AChE activity can lead to neurotoxicity. The known inhibitors include organophosphorous pesticides (OP), chemical warfare agents, drugs, and various phytochemicals.
A homogenous cell-based assay using the Amplite Colormetric acetylcholinesterase assay kit (AAT Bioquest, Sunnyvale, CA) was used to evaluate the chemicals in the Tox21 10K library that inhibit AChE activity. The assay uses 5, 5-dithiobis-(2-nitrobenzoic acid) (DTNB) to quantify the thiocholine produced from the hydrolysis of acetylthiocholine by AChE from the SH-SY5Y cells.
Tox21 Assay Protocol Summary:
For the cell-based AChE assay, 2,000 SH-SY5Y cells in 4 uL/well were dispensed into black, clear-bottom 1536-well plates using a Multidrop Combi dispenser (Thermo Scientific, MA). The assay plates were incubated overnight at 37 C to allow cells to attach to the wells, followed by the transfer of 23 nL of compound or DMSO (vehicle control) by a Pintool Station (Wako Automation, CA). The plates were incubated for 30 min at 37 C and 5% CO2, followed by the addition of 4 uL of detection cocktail solution (DTNB, acetylthiocholine) into each well using a Flying Reagent Dispenser (Beckman Coulter, CA) and then 90 min incubation at 37 C.
Potency is read from the fitted curve at half-maximal effect.

Acetylcholinesterase (Homo sapiens), sequence (P22303 whole entry, looked up): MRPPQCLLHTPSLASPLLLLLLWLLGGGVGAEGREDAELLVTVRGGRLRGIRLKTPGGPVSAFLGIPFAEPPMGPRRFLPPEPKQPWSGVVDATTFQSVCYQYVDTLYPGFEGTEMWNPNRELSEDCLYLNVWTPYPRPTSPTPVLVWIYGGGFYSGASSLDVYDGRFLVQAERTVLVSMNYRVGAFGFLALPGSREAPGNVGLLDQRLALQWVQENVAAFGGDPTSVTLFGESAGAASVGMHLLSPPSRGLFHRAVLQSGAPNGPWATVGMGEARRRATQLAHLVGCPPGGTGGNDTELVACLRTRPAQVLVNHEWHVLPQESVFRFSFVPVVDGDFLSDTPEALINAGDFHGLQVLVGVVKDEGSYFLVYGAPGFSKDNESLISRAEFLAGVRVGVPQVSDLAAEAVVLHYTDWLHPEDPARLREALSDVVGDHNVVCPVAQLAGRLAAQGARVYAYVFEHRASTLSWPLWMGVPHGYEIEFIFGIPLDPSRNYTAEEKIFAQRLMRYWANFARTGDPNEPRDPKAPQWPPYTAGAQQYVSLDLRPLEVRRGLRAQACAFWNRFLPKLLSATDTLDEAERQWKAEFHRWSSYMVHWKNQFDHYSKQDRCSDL

Row | SMILES | Potency | activity, negative = inhibition
1 | CCOc1nc(F)cc2nc(S(=O)(=O)Nc3c(Cl)cccc3Cl)nn12 | inactive | 
2 | Clc1ccc(C(OCCN2CCCCC2)c2ccccc2)cc1 (stereo not given) | inactive | 
3 | CC(c1ccc(O)cc1)(c1ccc(O)cc1)c1ccc(O)cc1 | inactive | 
4 | CCCCN=C=O | inactive | 
5 | N#Cc1ccc(Cl)cc1 | inactive | 
6 | NCC(CC(=O)O)c1ccc(Cl)cc1 (stereo not given) |  | 4.84% [at 0.435 µM]
7 | C=CC(C)=O | inactive | 
8 | O=C(Nc1ccccc1)Nc1cnns1 | inactive | 
9 | O=C(CBr)OCc1ccccc1 | inactive | 
10 | CC(=O)CCC(C)=O | inactive | 
11 | CC1(C)[C@H](C=C(Cl)Cl)[C@@H]1C(=O)O[C@@H](C#N)c1cccc(Oc2ccccc2)c1 | inactive | 
12 | CC(C)N(CCC(C(N)=O)(c1ccccc1)c1ccccn1)C(C)C (stereo not given) | inactive | 
13 | CCOP(=S)(Oc1ccc([N+](=O)[O-])cc1)c1ccccc1 (stereo not given) | inactive | 
14 | COCC(C)N(C(=O)CCl)c1c(C)csc1C (stereo not given) | inactive | 
15 | O=[N+]([O-])C(Br)(CO)CO | 79.6 µM (active) | 
16 | ClC=C(Cl)Cl | inactive | 
17 | C=CC(=O)OC(C)(C)C | inactive | 
18 | CN1C(=O)NC(=O)C(C)(C2=CCCCC2)C1=O (stereo not given) | inactive | 
19 | CC(=O)c1cc2c(cc1C)C(C)(C)C(C)CC2(C)C (stereo not given) | inactive | 
20 | ClCc1ccccc1 | inactive | 

Row | SMILES | Potency | activity, negative = inhibition
21 | O=C(O)C1(c2ccc3c(c2)OC[C@H](Cc2ccc(-c4ccccc4)cc2)[C@H]3O)CCCC1 | inactive | 
22 | Cc1c(F)c(F)c(COC(=O)C2C(/C=C(\Cl)C(F)(F)F)C2(C)C)c(F)c1F (stereo not given) | inactive | 
23 | CC(=O)NC1CCSC1=O (stereo not given) | inactive | 
24 | O=C(O)CC(Cl)C(=O)O (stereo not given) | inactive | 
25 | CC1C(=O)C[C@]2(C(C)C)C[C@H]12 (stereo not given in full) | inactive | 
26 | O=[N+]([O-])c1ccccc1CCl | inactive | 
27 | O=Cc1ccc(Cl)cc1Cl | inactive | 
28 | CC(C)(CCl)C(=O)Cl | inactive | 
29 | COc1cc(CC(C)N)cc2c1OCO2 (stereo not given) | inactive | 
30 | O=C1NCN(c2ccccc2)C12CCN(CCCOc1ccc(F)cc1)CC2 | inactive | 
31 | COC(=O)C(Cl)C(=O)OC | inactive | 
32 | COP(=S)(Oc1cc(Cl)c(Br)cc1Cl)c1ccccc1 (stereo not given) | 63.3 µM (active) | 
33 | Clc1cc(C(Cl)(Cl)Cl)cnc1Cl | inactive | 
34 | O=C1CN=C(c2ccccc2)c2cc(Cl)ccc2N1CC1CC1 | inactive | 
35 | NC(=O)CI | inactive | 
36 | [CH3][Sn]([CH3])([Cl])[Cl] | inactive | 
37 | CCC(COC(=O)c1cc(OC)c(OC)c(OC)c1)(c1ccccc1)N(C)C (stereo not given) | inactive | 
38 | COc1ccc(-c2ccccc2)cc1NNC(=O)OC(C)C | inactive | 
39 | CN1C(=O)C(O)N=C(c2ccccc2)c2cc(Cl)ccc21 (stereo not given) | inactive | 
40 | O=[Se]=O | inactive | 
